From PubChem BioAssay AID1159580 (chemical genetic matrix, 2015)
Several values for one entry are separate records, joined by “and”; a condition that tells them apart may be missing. Equal values may be shown once. The whole screen tested about 5,500 compounds, of which about 2,000 (36%) were called active. Inconclusive results (about 18%) are left out. No stated cut-off is given here; in the data, active means normalized growth mostly below about 0.91 (no sharp cut-off); inconclusive means no clear call, values can overlap the other calls; inactive means mostly above about 0.92. This is one part of the list.

Test: chemical genetic growth profiling, strain panel (AID 1159580);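 further: tested at 20 µM; growth read once vehicle control cultures reached saturation at 30 °C; 1 = growth at the plate median or of vehicle wells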
Conditions: S. cerevisiae deletion strains, growth OD

Measured: normalized growth

Oc1ccc(Cl)c2cccnc12
active: locus YAL021C, strain ccr4, stronger effect = lower value 0.0729 | locus YAL026C, strain drs2, stronger effect = lower value 0.0768 | locus YAL030W, strain snc1, stronger effect = lower value 0.0588 | locus YBL061C, strain skt5, stronger effect = lower value 0.0618 | locus YBR009C, strain hhf1, stronger effect = lower value 0.0586 | locus YBR021W, strain FUR4, stronger effect = lower value 0.11 | locus YBR023C, strain chs3, stronger effect = lower value 0.0665 | locus YBR171W, strain sec66, stronger effect = lower value 0.0765 | locus YBR229C, strain ROT2, stronger effect = lower value 0.0466 | locus YBR231C, strain swc5, stronger effect = lower value 0.0699 | locus YBR279W, strain paf1, stronger effect = lower value 0.0591 | locus YCL011C, strain gbp2, stronger effect = lower value 0.0563 | locus YCL016C, strain dcc1, stronger effect = lower value 0.119 | locus YCL029C, strain bik1, stronger effect = lower value 0.0654 | locus YCL069W, strain vba3, stronger effect = lower value 0.0931 | locus YCR088W, strain abp1, stronger effect = lower value 0.0863 | locus YDL005C, strain med2, stronger effect = lower value 0.14 | locus YDL035C, strain GPR1, stronger effect = lower value 0.0492 | locus YDL040C, strain nat1, stronger effect = lower value 0.169 | locus YDL074C, strain BRE1, stronger effect = lower value 0.0799 | locus YDL101C, strain DUN1, stronger effect = lower value 0.0585 | locus YDL185W, strain tfp1, stronger effect = lower value 0.0618 | locus YDL192W, strain arf1, stronger effect = lower value 0.0648 | locus YDR001C, strain nth1, stronger effect = lower value 0.113 | locus YDR069C, strain doa4, stronger effect = lower value 0.0629 | locus YDR101C, strain arx1, stronger effect = lower value 0.0618 | locus YDR137W, strain rgp1, stronger effect = lower value 0.102 | locus YDR159W, strain sac3, stronger effect = lower value 0.284 | locus YDR162C, strain NBP2, stronger effect = lower value 0.0481 | locus YDR195W, strain ref2 0.112 | locus YDR297W, strain sur2, stronger effect = lower value 0.0577 | locus YDR318W, strain mcm21, stronger effect = lower value 0.0654 | locus YDR334W, strain swr1, stronger effect = lower value 0.0718 | locus YDR335W, strain msn5, stronger effect = lower value 0.0632 | locus YDR388W, stronger effect = lower value 0.0579 | locus YDR392W, strain spt3, stronger effect = lower value 0.12 | locus YDR502C, strain sam2, stronger effect = lower value 0.0635 | locus YEL003W, strain gim4, stronger effect = lower value 0.0561 | locus YEL037C, strain rad23, stronger effect = lower value 0.0834 | locus YEL061C, strain CIN8 (second series), stronger effect = lower value 0.113 | locus YEL061C, strain CIN8, stronger effect = lower value 0.0497 | locus YER015W, strain faa2, stronger effect = lower value 0.0605 | locus YER016W, strain bim1, stronger effect = lower value 0.0613 | locus YER110C, stronger effect = lower value 0.0829 | locus YER111C, strain swi4, stronger effect = lower value 0.0714 | locus YER155C, strain BEM2 (second series), stronger effect = lower value 0.0997 | locus YER155C, strain BEM2, stronger effect = lower value 0.0681 | locus YER167W, strain BCK2, stronger effect = lower value 0.0524 | locus YFR010W, strain ubp6, stronger effect = lower value 0.0733 | locus YGL078C, strain dbp3, stronger effect = lower value 0.0711 | locus YGL086W, strain mad1, stronger effect = lower value 0.0668 | locus YGL167C, strain pmr1, stronger effect = lower value 0.0738 | locus YGL173C, strain kem1, stronger effect = lower value 0.0702 | locus YGL227W, strain vid30, stronger effect = lower value 0.128 | locus YGL240W, strain doc1, stronger effect = lower value 0.0706 | locus YGL248W, strain PDE1, stronger effect = lower value 0.0483 | locus YGL253W, strain hxk2, stronger effect = lower value 0.0835 | locus YGR078C, strain PAC10, stronger effect = lower value 0.0502 | locus YGR135W, strain pre9, stronger effect = lower value 0.066 | locus YGR252W, strain gcn5, stronger effect = lower value 0.174 | locus YHR013C, strain ard1, stronger effect = lower value 0.101 | locus YHR027C, strain rpn1, stronger effect = lower value 0.0624 | locus YHR030C, strain SLT2, stronger effect = lower value 0.0509 and 0.106 | locus YHR079C, strain IRE1 (second series), stronger effect = lower value 0.0587 | locus YHR079C, strain IRE1, stronger effect = lower value 0.127 | locus YHR094C, strain hxt1, stronger effect = lower value 0.0631 | locus YHR129C, strain ARP1, stronger effect = lower value 0.0599 | locus YHR142W, strain chs7, stronger effect = lower value 0.0877 | locus YHR200W, strain rpn10, stronger effect = lower value 0.0662 | locus YIL066C, strain RNR3, stronger effect = lower value 0.0495 | locus YIL073C, strain SPO22, stronger effect = lower value 0.111 | locus YIL125W, strain kgd1, stronger effect = lower value 0.0705 | locus YIR030C, strain dcg1, stronger effect = lower value 0.0597 | locus YJL092W, strain hpr5, stronger effect = lower value 0.0945 | locus YJL095W, strain BCK1 (second series), stronger effect = lower value 0.0605 | locus YJL095W, strain BCK1, stronger effect = lower value 0.0616 and 0.0998 | locus YJL115W, strain asf1, stronger effect = lower value 0.146 | locus YJL129C, strain trk1, stronger effect = lower value 0.0826 | locus YJL134W, strain LCB3, stronger effect = lower value 0.0525 | locus YJL154C, strain vps35, stronger effect = lower value 0.102 | locus YJL164C, strain tpk1, stronger effect = lower value 0.0587 | locus YJL166W, strain qcr8, stronger effect = lower value 0.059 | locus YJL168C, strain set2, stronger effect = lower value 0.0636 | locus YJL187C, strain SWE1 (second series), stronger effect = lower value 0.0476 | locus YJR043C, strain POL32, stronger effect = lower value 0.0636 | locus YJR066W, strain TOR1, stronger effect = lower value 0.0218 | locus YKL009W, strain mrt4, stronger effect = lower value 0.0954 | locus YKL068W, stronger effect = lower value 0.0759 | locus YKL085W, strain MDH1 (second series), stronger effect = lower value 0.0618 | locus YKL085W, strain MDH1, stronger effect = lower value 0.0618 | locus YKL160W, strain elf1, stronger effect = lower value 0.082 | locus YKR001C, strain vps1, stronger effect = lower value 0.0627 | locus YKR026C, strain gcn3, stronger effect = lower value 0.122 | locus YKR091W, strain srl3, stronger effect = lower value 0.135 | locus YLL001W, strain dnm1, stronger effect = lower value 0.0833 | locus YLL026W, stronger effect = lower value 0.0593 | locus YLL041C, strain sdh2, stronger effect = lower value 0.065 | locus YLR027C, strain aat2, stronger effect = lower value 0.0538 | locus YLR039C, strain RIC1, stronger effect = lower value 0.0942 | locus YLR058C, strain SHM2, stronger effect = lower value 0.0495 | locus YLR102C, strain apc9, stronger effect = lower value 0.0664 | locus YLR113W, strain HOG1, stronger effect = lower value 0.168 | locus YLR221C, strain rsa3, stronger effect = lower value 0.0599 | locus YLR258W, strain gsy2, stronger effect = lower value 0.0596 | locus YLR262C, strain YPT6 (second series), stronger effect = lower value 0.108 | locus YLR262C, strain YPT6, stronger effect = lower value 0.103 | locus YLR268W, strain sec22, stronger effect = lower value 0.0689 | locus YLR320W, strain mms22, stronger effect = lower value 0.0776 | locus YLR330W, strain CHS5, stronger effect = lower value 0.0512 | locus YLR342W, strain FKS1 (second series), stronger effect = lower value 0.0673 | locus YLR342W, strain FKS1, stronger effect = lower value 0.0668 | locus YLR357W, strain rsc2, stronger effect = lower value 0.203 | locus YLR370C, strain arc18, stronger effect = lower value 0.0765 | locus YLR371W, strain rom2, stronger effect = lower value 0.066 | locus YLR384C, strain iki3, stronger effect = lower value 0.0582 | locus YLR418C, strain cdc73, stronger effect = lower value 0.0923 | locus YML016C, strain PPZ1, stronger effect = lower value 0.0462 | locus YML032C, strain rad52, stronger effect = lower value 0.0754 | locus YML120C, strain ndi1, stronger effect = lower value 0.0565 | locus YML124C, strain tub3, stronger effect = lower value 0.0612 | locus YMR058W, strain fet3, stronger effect = lower value 0.0641 | locus YMR078C, strain ctf18, stronger effect = lower value 0.0785 | locus YMR125W, strain sto1, stronger effect = lower value 0.244 | locus YMR129W, stronger effect = lower value 0.0599 | locus YMR205C, strain PFK2, stronger effect = lower value 0.12 | locus YMR223W, strain ubp8, stronger effect = lower value 0.0681 | locus YMR231W, strain pep5, stronger effect = lower value 0.0661 | locus YMR263W, strain SAP30, stronger effect = lower value 0.0554 | locus YMR307W, strain GAS1, stronger effect = lower value 0.132 | locus YNL067W, strain RPL9B, stronger effect = lower value 0.049 | locus YNL071W, strain lat1, stronger effect = lower value 0.0622 | locus YNL183C, strain NPR1, stronger effect = lower value 0.0694 | locus YNL209W, strain ssb2, stronger effect = lower value 0.0567 | locus YNL233W, strain BNI4, stronger effect = lower value 0.0547 | locus YNL248C, strain rpa49, stronger effect = lower value 0.194 | locus YNL250W, strain rad50, stronger effect = lower value 0.0731 | locus YNL271C, strain bni1, stronger effect = lower value 0.0769 | locus YNL298W, strain CLA4, stronger effect = lower value 0.076 | locus YNL307C, strain MCK1, stronger effect = lower value 0.0703 | locus YNL322C, strain KRE1 (second series), stronger effect = lower value 0.0667 | locus YNL322C, strain KRE1, stronger effect = lower value 0.0462 | locus YNR049C, strain mso1, stronger effect = lower value 0.0954 | locus YNR052C, strain pop2, stronger effect = lower value 0.065 | locus YOL006C, strain TOP1, stronger effect = lower value 0.117 | locus YOL147C, strain pex11, stronger effect = lower value 0.0602 | locus YOR001W, strain rrp6, stronger effect = lower value 0.0711 | locus YOR061W, strain CKA2, stronger effect = lower value 0.0478 | locus YOR069W, strain VPS5, stronger effect = lower value 0.0472 | locus YOR070C, strain gyp1, stronger effect = lower value 0.0596 | locus YOR080W, strain dia2, stronger effect = lower value 0.0638 | locus YOR083W, strain WHI5, stronger effect = lower value 0.0897 | locus YOR106W, strain vam3, stronger effect = lower value 0.0664 | locus YOR136W, strain idh2, stronger effect = lower value 0.0784 | locus YOR144C, strain elg1, stronger effect = lower value 0.0595 | locus YOR184W, strain ser1, stronger effect = lower value 0.0724 | locus YOR231W, strain MKK1, stronger effect = lower value 0.115 | locus YOR265W, strain rbl2, stronger effect = lower value 0.0564 | locus YOR270C, strain vph1, stronger effect = lower value 0.131 | locus YOR290C, strain snf2, stronger effect = lower value 0.0717 | locus YOR316C, strain cot1, stronger effect = lower value 0.0637 | locus YPL051W, strain arl3, stronger effect = lower value 0.062 | locus YPL055C, strain LGE1, stronger effect = lower value 0.0714 | locus YPL078C, strain atp4, stronger effect = lower value 0.0623 | locus YPL106C, strain sse1, stronger effect = lower value 0.096 | locus YPL240C, strain hsp82, stronger effect = lower value 0.083 | locus YPL256C, strain CLN2, stronger effect = lower value 0.129 | locus YPR119W, strain clb2, stronger effect = lower value 0.0694 | locus YPR141C, strain kar3, stronger effect = lower value 0.0792 | locus YPR163C, strain tif3, stronger effect = lower value 0.0744 | locus YPR167C, strain met16, stronger effect = lower value 0.0645 | strain wtn01, stronger effect = lower value 0.0639
